Bioassay records deposited in PubChem by National Center for Advancing Translational Sciences (NCATS).
VACV Venus inh: vaccinia inhibition (Venus reporter) | Vaccinia virus Venus reporter expression, fluorescence | Potency, µM (doses to about 36.5 µM), for the others: top-dose activity change, negative = inhibition, hits mostly inhibitors | 0.46% of 330,000 active | AID 720580; calls by dose curve; tested in A549 cells; note: potency is the fitted concentration of half-maximal effect; nearly all actives have a fitted effect of over 30% in size
FMDV inh: antivirals against foot and mouth disease virus; FMDV antiviral cell-based qHTS; 1.2% of 410,000 active; Potency, µM (series often up to 57.9 µM), without a hit: at the top dose activity change, negative = inhibition, actives largely listed as inhibitors; calls by dose curve; tested in HEK293T cells; note: read-out not given here; potency is the fitted concentration of half-maximal effect; nearly all actives have a fitted effect of over 45% in size
HCV inh: inhibitors of hepatitis C virus infection. Huh7.5.1 HCVcc-Cre infection, luciferase reporter, 44 h. Potency, µM (highest dose often 41.8 µM), without a hit: at the top dose activity change, negative = inhibition, most hits filed as inhibitors. 3.4% of 340,000 active. AID 651820; note: potency is the fitted concentration of half-maximal effect
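HCVcc-Cre virus at an moi near 0.5 was added right after compound to cells cultured 4 h from seeding (1,000 cells/well). Luciferase activity was determined 44 h later, 15 min after substrate addition at RT.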
Sm TGR inh: inhibitors of Schistosoma mansoni thioredoxin glutathione reductase. Potency, µM (doses to about 114 µM), inactives show top-dose activity change, negative = inhibition, most hits filed as inhibitors. AID 485364. 3% of 360,000 active. Q962Y6. purified TGR, DTNB reduction, TNB absorbance 405 nm; note: potency is the fitted concentration of half-maximal effect; nearly all actives have a fitted effect of over 60% in size
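First, TGR (20 nM dispensed) and NADPH were mixed with compound. Second, a 15 min room-temperature incubation followed. Third, further NADPH and then DTNB were added to start the reaction. Finally, TNB absorbance was monitored kinetically.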
HCMV inh: inhibitors of human cytomegalovirus. HFF cells, HCMV-luciferase reporter, 72 h; active compounds read low. activity change, negative = inhibition, % at 57.5 µM. 4.5% of 410,000 active. AID 1259415; in the data active = activity change below about -60%; inconclusive = no clear call, values can overlap the other calls; inactive = above about -39%
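Compounds were evaluated in HFFs infected with an HCMV luciferase reporter virus (MOI 1 PFU/cell). Luciferase in lysates collected 72 h post infection served as the replication measure.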
VACV mCherry inh: vaccinia inhibition (mCherry reporter); 0.63% of 310,000 active; Vaccinia virus mCherry reporter infection, fluorescence; AID 720579; Potency, µM (series often up to 36.5 µM), for the others: top-dose activity change, negative = inhibition, actives largely listed as inhibitors; calls by dose curve; tested in A549 cells; note: potency is the fitted concentration of half-maximal effect; nearly all actives have a fitted effect of over 35% in size
Numbers without * were called inactive; [ ] = remark or other dose. Hits are enriched below; roughly 9.3% of the tested compounds scored in any of these assays. Unless noted, calls come from the whole dose curve; as a rule, active = well fitted curve in the direction sought with a large enough effect; inconclusive = small, poorly fitted or top-dose-only effect, or another doubt; inactive = no such curve, though single readings can be large; an effect the other way counts as inactive or inconclusive. % is set by controls: 0 for no effect and ±100 for the full control effect.

How did COc1ccccc1NC(=S)NCc1ccc(S(N)(=O)=O)cc1 do in these assays?
VACV Venus inh: -8.0%; FMDV inh: -5.2%; HCV inh: 6.0%; Sm TGR inh: inconclusive; HCMV inh: 36.4; VACV mCherry inh: inactive

What do the screens show for `CCOc1cc(/C=N/NC(=O)c2ccc(N(C)S(=O)(=O)c3ccccc3)cc2)ccc1OC`?
VACV Venus inh: -14.9%; FMDV inh: inconclusive; HCV inh: 8.91µM*; Sm TGR inh: 20.3%; HCMV inh: 34.3; VACV mCherry inh: -24.9%

Results for O=C(N1CCOCC1)N1CCN(c2ccc(F)cc2)CC1 ?
VACV Venus inh: -9.7%; HCV inh: 15.0%; Sm TGR inh: 0.5%; HCMV inh: -3.6; VACV mCherry inh: -0.8%

How did COc1cc(OC)cc(C(=O)NCCc2ccc(OC)c(OC)c2)c1 do in these assays?
FMDV inh: -6.8%; HCV inh: -23.5%; HCMV inh: 22.2

Results for Cc1nn(CC(=O)NCC2CCCO2)c(=O)c2ccccc12 (centres undefined) ?
VACV Venus inh: -13.9%; FMDV inh: -21.6%; HCV inh: 3.7%; Sm TGR inh: -1.9%; HCMV inh: -17.0; VACV mCherry inh: inactive

What do the screens show for `COc1ccccc1-c1nnc(Sc2nc([N+](=O)[O-])nn2C)o1`?
FMDV inh: 28.2µM*; HCV inh: 10µM*; Sm TGR inh: inconclusive; HCMV inh: -74.8*

Results for CCc1ccc(C(C)NC(=S)NC2CCCCC2)cc1 (centres undefined) ?
FMDV inh: -11.4%; HCV inh: inconclusive; Sm TGR inh: -5.1%

What do the screens show for `Cc1ccc(/C=C2\C(=O)NC(=O)N(CCc3ccc(F)cc3)C2=O)o1`?
FMDV inh: 22.4µM*; HCV inh: 9.5%; Sm TGR inh: 11.2µM*; HCMV inh: 26.9

Results for COc1ccc(C(=O)O/N=C(\N)c2ccc(OC)c(OC)c2)cc1 ?
FMDV inh: 15.7%; HCV inh: 3.6%; Sm TGR inh: -2.2%; HCMV inh: 69.0

What do the screens show for `CC(C)c1cc(C(=O)N2CCN(C(c3ccccc3)c3ccccc3)CC2)no1`?
VACV Venus inh: -18.4%; FMDV inh: -10.6%; HCV inh: inconclusive; Sm TGR inh: -17.4%; HCMV inh: -8.2; VACV mCherry inh: inactive

What do the screens show for `Cc1onc(-c2ccccc2)c1C(=O)Nc1cc(C(F)(F)F)ccc1N1CCOCC1`?
VACV Venus inh: inconclusive; FMDV inh: -25.6%; HCV inh: inconclusive; Sm TGR inh: 9.9%[11.4 µM]; HCMV inh: -34.1; VACV mCherry inh: inconclusive

Results for CCCCCCn1c(=O)n2n(c1=O)C[C@]1(OC(=O)NCC3CCCCC3)CN(S(=O)(=O)c3ccc(C)cc3)C[C@]1(O)C2 ?
VACV Venus inh: 10µM*; FMDV inh: inconclusive; HCMV inh: 11.7; VACV mCherry inh: inconclusive

Results for CCN(CC)CCOC(=O)c1ccc(NC(=O)COc2cc(=O)n(CC)c3ccccc23)cc1 ?
FMDV inh: 5.0%; HCV inh: inconclusive; Sm TGR inh: -0.8%; HCMV inh: -100.7*

How did CC(=O)NC(C)c1cc(Cl)c2ccccc2c1O (centres undefined) do in these assays?
FMDV inh: 0.0%; Sm TGR inh: -30.5%; HCMV inh: -3.6

How did COc1ccc(CCC(=O)Nc2cccc(S(=O)(=O)N3CCCC3)c2)cc1OC do in these assays?
FMDV inh: -7.2%; HCV inh: inconclusive; Sm TGR inh: -4.5%; HCMV inh: -21.5

What do the screens show for `O=C(Nc1ccc(NC(=O)c2cccs2)cc1Cl)c1ccco1`?
VACV Venus inh: -12.9%; FMDV inh: 32.7%; HCV inh: -0.3%; Sm TGR inh: 6.4%; HCMV inh: -14.1; VACV mCherry inh: inactive

How did CSc1ccc(CN2CCN(C(=O)CC(C)C)CC2)cc1 do in these assays?
VACV Venus inh: -11.8%; FMDV inh: -19.3%; HCV inh: 11.2µM*; Sm TGR inh: 1.4%; HCMV inh: -31.0; VACV mCherry inh: inactive

What do the screens show for `Cc1ccc(S(=O)(=O)NC(CCCNC(=O)OCc2ccccc2)C(=O)O)cc1` (centres undefined)?
HCMV inh: -37.2

Results for Oc1c(Br)cc(/C=N/Nc2ccc(Cl)nn2)cc1Br ?
VACV Venus inh: -8.5%; FMDV inh: -10.7%; HCV inh: 37.3%; Sm TGR inh: -35.8%; HCMV inh: -14.5; VACV mCherry inh: -14.8%
